Screening data: PubChem BioAssay, National Center for Advancing Translational Sciences (NCATS)
Tau fibril FP = blocks human tau fibril formation measured by polarization; K18 P301L tau heparin fibrillization, Alexa594 FP, 6 h; Potency, µM (doses to about 57.7 µM), for the others: top-dose activity, negative = inhibition, most hits filed as inhibitors; P10636; AID 1468; 0.39% of 280,000 active; also: potency is read from the fitted curve at half-maximal effect; % is scaled to controls: 0 for no effect and ±100 for the full control effect; nearly all actives have a fitted effect of over 55% in size
Target sequence (P10636 561-689 P618L limits assumed): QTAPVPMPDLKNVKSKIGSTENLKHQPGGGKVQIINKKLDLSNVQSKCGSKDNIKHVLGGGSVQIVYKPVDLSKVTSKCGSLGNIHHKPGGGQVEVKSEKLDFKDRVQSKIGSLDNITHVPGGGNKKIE
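Human K18 P301L fragment (15 uM unlabeled plus 0.24 uM Alexa 594-labeled) in 100 mM sodium acetate pH 7 with compound, aggregation induced by 20 uM heparin for 6 hr at 37 C. ThT (30 uM) added for 1 hr, then Alexa 594 FP read.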
LMNA splice mod = changes lamin A minigene splicing in HeLa cells; 0.01% of 200,000 active; Potency, µM (top dose mostly 46.1 µM), without a hit: top-dose ratio change, negative = inhibition, usual class: inhibitors; HeLa LMNA splicing GFP/RFP minigene ratio, 48 h; active = well fitted inhibition curve with a large enough effect in the signal ratio, with a control signal flat, not every such curve was filed as active; inconclusive = small, poorly fitted or top-dose-only effect, or effect the other way, or a change in a side signal; the % refers to the signal ratio; also: potency is read from the fitted curve at half-maximal effect; % is scaled to controls: 0 for no effect and ±100 for the full control effect
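Read-out is the ratio of GFP to DsRed2 object intensity, acquired by 488 nm laser-scanning cytometry on HeLa lamin A-EGFP minigene reporter cells. Compound incubation 48 hrs at 37 °C in Opti-MEM with 2% FBS; DMSO 0.5% final.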
CBFb RUNX1 block = CBF-beta/RUNX1 interaction disruption; 230,000 tested, under 10 active; Potency, µM (doses to about 59.8 µM), inactives show at the top dose activity, negative = inhibition, most hits filed as inhibitors; AlphaScreen CBFb-His/RUNX1-biotin binding, biochemical; also: % of control where 0% means no effect
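CBF-beta (His) and RUNX1 (biotin), 30 nM each; 20 min preassociation; + compound, 15 min; + beads 50 ng each (Ni, streptavidin), 90 min; RT; AlphaScreen read.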
Tau fluor counter = counter-screen for tau fibril formation inhibitors; AID 1463; Potency, µM (highest dose often 57.7 µM), without a hit: at the top dose activity change, negative = decrease; 0.93% of 280,000 active; tau K18 P301L Alexa594 fluorescence, heparin fibrillization; also: potency is read from the fitted curve at half-maximal effect; % is scaled to controls: 0 for no effect and ±100 for the full control effect; nearly all actives have a fitted effect of over 55% in size
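Human tau K18 P301L (15 uM unlabeled, 0.24 uM Alexa 594-labeled) in 100 mM sodium acetate pH 7 with 20 uM heparin, 6 hr at 37 C. ThT 30 uM added, 1 hr ambient; Alexa 594 FP and total fluorescence read at 555/632 nm.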
JMJD2E inh = inhibitors of human JMJD2E histone demethylase | JMJD2E catalytic domain, FDH-coupled NADH fluorescence (FDH is formaldehyde dehydrogenase) | Potency, µM (titrated, usually from 57.1 µM), without a hit: top-dose activity change, negative = inhibition, most hits filed as inhibitors | B2RXH2 | 1.6% of 230,000 active; active = well fitted inhibition curve with a large enough effect, not every such curve was filed as active; inconclusive = small, poorly fitted or top-dose-only effect, or another doubt; inactive = no such curve, though single readings can be large or run the other way;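 also: potency is read from the fitted curve at half-maximal effect; 0% = wells with enzyme and -100% = buffer wells without enzyme; nearly all actives have a fitted effect of over 50% in size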
Target sequence (B2RXH2 1-337 limits assumed): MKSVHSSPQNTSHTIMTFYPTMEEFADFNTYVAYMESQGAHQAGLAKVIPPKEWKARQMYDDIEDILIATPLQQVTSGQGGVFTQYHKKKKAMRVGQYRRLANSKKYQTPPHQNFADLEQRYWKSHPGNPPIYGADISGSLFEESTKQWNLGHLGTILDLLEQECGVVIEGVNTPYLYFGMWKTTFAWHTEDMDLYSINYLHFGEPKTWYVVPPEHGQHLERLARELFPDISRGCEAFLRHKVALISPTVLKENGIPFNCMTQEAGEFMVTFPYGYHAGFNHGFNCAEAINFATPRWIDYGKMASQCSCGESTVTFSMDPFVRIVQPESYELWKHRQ
Tau fibril ThT = tau fibrillization inhibition (ThT binding); P10636; recombinant tau K18 P301L (four-repeat tau fragment), heparin-induced fibrillization, ThT fluorescence; Potency, µM (top dose mostly 57.4 µM), for the others: top-dose activity, negative = inhibition, usual class: inhibitors; 2.1% of 270,000 active; AID 1460; also: potency is read from the fitted curve at half-maximal effect; % is scaled to controls: 0 for no effect and ±100 for the full control effect; nearly all actives have a fitted effect of over 55% in size
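In this qHTS, human K18 P301L tau is incubated with compound and heparin for 6 hr at 37 C, and Thioflavin T fluorescence then reports fibril load.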
Active calls of the source: *; ? = inconclusive; / = not tested or not shown; ! = a repeat was not active; [ ] = dose if it differs, or a comment. Only some compounds are listed: those with a hit (about 3.2% of all), similar ones and a draw of the others. Unless noted, calls follow the shape of the dose curve; as a rule, active = well fitted curve in the direction sought with a large enough effect; inconclusive = small, poorly fitted or top-dose-only effect, or another doubt; inactive = no such curve, though single readings can be large; an effect the other way counts as inactive or inconclusive.

SMILES	Tau fibril FP	LMNA splice mod	CBFb RUNX1 block	Tau fluor counter	JMJD2E inh	Tau fibril ThT
S=C(Nc1ccc2cn[nH]c2c1)Nc1ccccc1Cl	-15%	?	-5%	?	1%	14µM*
COc1cccc(NC(=S)N(CCc2c(C)[nH]c3ccc(C)cc23)Cc2cccs2)c1	6%	?	8%[2.36 µM]	-8%	8%	-3%
N#CC1=C2SCN(Cc3ccccc3)CN2C(=O)CC1c1ccccc1F (stereo unspecified)	?	6%	-2%	-16%	-8%	?
CN1CCc2c(sc3c2C(=O)NC(c2ccc(C(C)(C)C)cc2)N3)C1 (stereo unspecified)	?	/	/	-20%	/	16µM*
CCOC(=O)c1ccc(NC(=O)C(C)N2C(=O)c3ccccc3C2=O)cc1 (stereo unspecified)	1%	-4%	5%	-11%	?	-8%
Cc1ccc(C2CC(=O)N3CN(Cc4ccco4)CSC3=C2C#N)cc1 (stereo unspecified)	?	10%	-5%	-10%	-26%	25µM*
N#Cc1cc2c(OCC(O)CN3CCN(C(c4ccccc4)c4ccccc4)CC3)cccc2[nH]1 (stereo unspecified)	28µM*	/	-21%	?	/	-12%
C=COC(=O)/C=C/C	/	/	9%	/	/	/
CCN(CC)c1ccc(C(=O)NCc2ccc3c(c2)CCN3C(C)=O)cc1	7%	?	/	-3%	/	-5%
Cc1ccc(N2C(=O)CSCC2=O)cc1	5%	-9%	-8%	-1%	2%	-6%
Cc1c(Br)c(O)c(Br)c2sc(=O)oc12	?	/	-29%	?	32µM*	11µM*
O=C(/C=C/c1ccc(O)c(O)c1)OC1C[C@](O)(C(=O)O)C[C@@H](O)[C@H]1O (stereo partly specified)	/	/	10%[21.7 µM]	/	/	/
CN1CCc2c(sc3c2C(=O)NC(c2ccc(-c4cccc(Cl)c4)o2)N3)C1 (stereo unspecified)	?	/	?	-14%	?	2.2µM*
CNc1cc(-c2ccccc2CN(C)C)ncn1	/	4%	/	/	/	/
CN1CC(=O)N(CC(=O)Nc2ccc(Cl)c(C(F)(F)F)c2)c2ccccc2C1=O	-12%	-19%[46 µM]	/	-20%	/	-1%
O/C(=C\c1ccc2ccccc2n1)c1ccc(O)cc1O	0%	5%[46 µM]	-19%	?	0%	1.8µM*
CCOc1ccc(NC(=O)c2cc(S(=O)(=O)NC3CCCC3)ccc2F)cc1	-6%	-7%[46 µM]	/	-5%	/	3%
CCCCOc1ccc(C(=O)Nc2ccc(N3CCN(C(=O)C(C)C)CC3)cc2)cc1	-1%	?	7%	-26%	?	2µM*
Cc1[nH]n(-c2ccccc2)c(=O)c1N=Nc1nccs1	8%	?	?	-28%	?	13µM*
O=C1CC(c2ccc(O)c(O)c2)Oc2cc(O)cc(O)c21 (stereo unspecified)	-1%	/	3%	-21%	28µM*	?
O=[N+]([O-])c1cc(C(F)(F)F)ccc1NCCc1c[nH]c2ccccc12	-2%	?	-9%	10µM*[quencher]	-14%	13µM*
COc1ccccc1NC(=O)Cc1csc(NC(=S)Nc2ccc(C)cc2)n1	?	9%	-7%	13µM*[quencher]	14%	-5%
O=C(CSc1nc2sc3c(c2c(=O)[nH]1)CCCC3)Nc1ccccc1F	-4%	-4%[46 µM]	/	4%	/	-4%
Cc1ccc(OCC(O)Cn2c3ccccc3c3ccccc32)cc1 (stereo unspecified)	?	?	10%	?	?	-5%
COc1ccc2c(c1)Cc1sc(NC(=O)c3cccc(F)c3)nc1-2	-9%	/	/	?	/	3.2µM*
SMILES	Tau fibril FP	LMNA splice mod	CBFb RUNX1 block	Tau fluor counter	JMJD2E inh	Tau fibril ThT
CCOC(=O)C1=C(C)NC(=O)CC1c1cc2c(cc1[N+](=O)[O-])OCO2 (stereo unspecified)	?	/	?	?	?	22µM*
COc1ccc(CC(=O)Nc2ccc(S(=O)(=O)Nc3cc(C)on3)cc2)cc1OC	-14%	7%	2%	-13%	8%	-17%
CCOc1ccc(-c2[nH]ncc2Oc2ccccc2OC)c(O)c1	1%	0%	-13%	14µM*[quencher]	?	?
COc1ccc(N/N=C(\C#N)C(N)=O)cc1	6%	-9%	1%	-6%	-4%	?
O=C(NCc1ccc(Cl)cc1)C1CCN(S(=O)(=O)c2cc([N+](=O)[O-])ccc2Cl)CC1	11%	-7%	3%	?	-2%	-8%
CN(CCO)c1nc(N)c2c(N)nc3c(c2c1C#N)CC(=O)N3C1CCCC1	?	-4%	/	?	?	28µM*
Cc1ccc(S(=O)(=O)NN2C(=O)/C(=C/c3cccn3C)SC2=S)cc1	-4%	-7%	-22%	-10%	8%	10µM*
COc1cc(/C=C(/C#N)c2nc(-c3cc4ccccc4oc3=O)cs2)ccc1O	15%	/	/	?	/	4.5µM*
COc1cc(S(=O)(=O)NCCc2c(C)[nH]c3ccccc23)c(C)cc1C	?	/	/	13µM*[quencher]	/	?
CC(C)C1Nc2c(O)cc(Cl)c([N+](=O)[O-])c2C2C=CCC21 (stereo unspecified)	2%	-19%[46 µM]	?	?	-5%	11µM*
CCOC(=O)Cc1csc(NC(=O)c2sc3nc4cc(C)ccc4cc3c2N)n1	14%	?	0%	?	2%	2.5µM*
COc1ccccc1N1CCN(CCn2c(=O)c3c(c4ccccc4n3C)n(C)c2=O)CC1	?	/	21%	1%	/	?
N#Cc1c(N2CCCCC2)nc(N)c2c(N)nc3c(c12)CC(c1ccccc1)O3 (stereo unspecified)	15%	33%	11%	11µM*[quencher]	?	?
O=S1(=O)NCC23CCC(CC21)O3 (stereo unspecified)	/	/	-10%	/	/	/
COC(=O)c1scc(-c2ccc(C)cc2)c1S(=O)(=O)N1CCN(c2ccc(F)cc2)CC1	-2%	-12%[46 µM]	/	?	/	-15%
COc1ccc(CNc2cc(NCCCO)c([N+](=O)[O-])c3nonc23)cc1	5%	/	0%	-4%	?	3%
COc1ccc(OCCSCc2nnc(NC(=O)Nc3ccc(Cl)cc3)s2)cc1	28µM*	-3%	-2%	-23%	14%	1%
O=C1NN(c2ccccc2)C(=O)/C1=C\c1coc2ccc(O)cc2c1=O	-13%	/	-12%	?	-1%	14µM*
CCOc1ccc(C(=O)NC(=S)Nc2ccccc2N2CCCCC2)cc1[N+](=O)[O-]	1%	?	7%	?	-10%	-10%
CCn1c2ccccc2c2cc(NC(=O)c3cccc(OC)c3)ccc21	10%	?	12%	13µM*[quencher]	?	?
